# The source made the active and inactive calls.
# Columns and labels:
# [1] = binders of probe aFSTL3 on microarray, primary screen, stem cell growth factor project, biochemical, small-molecule microarray, fluorescence 635/667 (AID 1064); settings: higher = more signal;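 further: measures binding of the biotinylated anti-FSTL3 antibody to printed compounds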
# [2] = binders from COS7 lysate, DM2A8 probe, primary screen, torsin A project, cell lysate, small-molecule microarray, fluorescence 635/667 (AID 1065); settings: higher = more signal, COS7 lysate expressing mutant human TOR1A
# [3] = binders of probe aFGF2 on microarray, primary screen, stem cell growth factor project, biochemical, small-molecule microarray, fluorescence 635/667 (AID 1067); settings: higher = more signal;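 further: measures binding of biotinylated aFGF2 protein to printed compounds on slides; z-score merges feature fluorescence and signal-to-noise across triplicate slides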
# [4] = binders of probe aFGF10 on microarray, primary screen, stem cell growth factor project, biochemical, small-molecule microarray, fluorescence 635/667 (AID 1071); settings: higher = more signal;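 further: score merges 667 nm spot intensity and signal to noise from triplicate slides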
# [5] = molecular target: Neurogenic locus notch homolog protein 2 (Homo sapiens) (UniProt Q04721); experiment: Notch2 binders on small-molecule microarrays, primary screen, biochemical, small-molecule microarray, 635 nm fluorescence, stem cell growth factors (AID 1073); settings: Notch2 binding, higher = more signal
# [6] = molecular target: Pro-neuregulin-1, membrane-bound isoform (Homo sapiens) (UniProt Q02297); experiment: NRG1 binders on small-molecule microarrays, primary screen, psychiatric disease protein project, biochemical, small-molecule microarray, fluorescence 635/667 (AID 1075); settings: NRG1 binding, 635 nm fluorescence, higher = more signal;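 further: score combines 667 nm spot fluorescence with signal to noise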
# [7] = tested on: Neuregulin-1 EGF-like domain; experiment: binders of neuregulin-1 EGF-like domain, primary screen, biochemical, small-molecule microarray, 635 nm fluorescence (AID 1081); settings: small-molecule microarray binding, higher = more signal;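 further: binding of the protein to compounds printed on small-molecule microarray slides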
# [8] = FRG1 promoter luciferase signal modulators, primary screen, FRG1 inhibition for FSHD, cell-based, C2C12 myotubes, firefly/Renilla luciferase, luminescence (AID 1084); settings: higher = more signal, called active from +8 up or from −8 down
# [9] = binders of probe aFST on microarray, primary screen, stem cell growth factor project, biochemical, small-molecule microarray, fluorescence 635/667 (AID 1086); settings: higher = more signal;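 further: score merges 667 nm fluorescence with signal-to-noise of each printed compound spot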
# [10] = binders of probe aHhip on microarray, primary screen, stem cell growth factor project, biochemical, small-molecule microarray, fluorescence 635/667 (AID 1087); settings: higher = more signal;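 further: score merges spot fluorescence at 667nm with spot signal to noise ratio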
# [11] = tested on: PRMT1 (protein arginine N-methyltransferase 1); experiment: PRMT1 binders on small-molecule microarrays, primary screen, biochemical, small-molecule microarray, 635 nm fluorescence (AID 1088); settings: small-molecule microarray binding, higher = more signal;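 further: binding of Prmt1 protein to compounds spotted on small-molecule microarray slides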
# [12] = yeast growth modulation, basal conditions, primary screen, YJM789 clinical isolate, OD600, 24 h (AID 1089);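 further: growth of clinical yeast isolate S. cerevisiae YJM 789 seeded 1000 cells per well; test concentration not given here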; settings: S. cerevisiae YJM789 growth, higher = more signal, called active from +8 up or from −8 down
# [13] = fission yeast growth modulation, primary screen, strain 972, OD600, 24 h, no modulator (AID 1090);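 further: basal condition with compound alone and no growth modifier present; test concentration not given here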; settings: S. pombe 972 growth, higher = more signal, called active from +8 up or from −8 down
# [14] = S. cerevisiae growth modulation with rapamycin, primary screen, strain BY4716, OD600, 96 h (AID 1091); settings: higher = more signal, called active from +8 up or from −8 down; further: test concentration not given here
# [15] = molecular target: Torsin-1A-interacting protein 2 (Homo sapiens) (UniProt Q8NFQ8); experiment: LULL1 binders on small-molecule microarray, primary screen, cell lysate, human LULL1 lysate, 635/667 nm fluorescence (AID 1092); settings: hLULL1 lysate binding, 635 nm fluorescence, higher = more signal;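 further: probe is lysate of COS7 cells overexpressing human LULL1; score merges per-feature 667 nm fluorescence with signal-to-noise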
# [16] = E. coli growth modulation, two-sided OD650, primary screen, E. coli filamentation project, strain DRC41, 24 h (AID 1093); settings: OD650, 24 h, higher = more signal, called active from +8 up or from −8 down;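 further: MC1000 strain lacking acrAB efflux and sulA so SOS filamentation is blocked; test concentration not given here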
# [17] = small-molecule microarray binders of probe aLefty2, primary screen, biochemical, biotinylated probe, 635/667 nm fluorescence (AID 1094); settings: higher = more signal;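 further: score merges spot fluorescence near 667 nm with spot signal-to-noise ratio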
# [18] = tested on: Noggin (protein binding on small-molecule microarray); experiment: Noggin binders on small-molecule microarray, primary screen, biochemical, 635/667 nm fluorescence (AID 1095); settings: 635 nm fluorescence, higher = more signal;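 further: score merges 667 nm feature fluorescence with signal to noise over triplicate slides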
# [19] = molecular target: Neurogenic locus notch homolog protein 3 (Homo sapiens) (UniProt Q9UM47); experiment: NOTCH3 binders on small-molecule microarray, primary screen, biochemical, 635/667 nm fluorescence (AID 1096); settings: NOTCH3 binding, 635 nm fluorescence, higher = more signal
# [20] = small-molecule microarray binders of probe aEGFR, primary screen, biochemical, biotinylated probe, 635/667 nm fluorescence (AID 1097); settings: higher = more signal;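 further: probe is a biotinylated anti-EGFR antibody binding compounds printed on slides; score combines fluorescence near 667 nm and signal to noise of each spot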
# Sequence of Torsin-1A-interacting protein 2 (Homo sapiens) (Q8NFQ8 whole entry, looked up): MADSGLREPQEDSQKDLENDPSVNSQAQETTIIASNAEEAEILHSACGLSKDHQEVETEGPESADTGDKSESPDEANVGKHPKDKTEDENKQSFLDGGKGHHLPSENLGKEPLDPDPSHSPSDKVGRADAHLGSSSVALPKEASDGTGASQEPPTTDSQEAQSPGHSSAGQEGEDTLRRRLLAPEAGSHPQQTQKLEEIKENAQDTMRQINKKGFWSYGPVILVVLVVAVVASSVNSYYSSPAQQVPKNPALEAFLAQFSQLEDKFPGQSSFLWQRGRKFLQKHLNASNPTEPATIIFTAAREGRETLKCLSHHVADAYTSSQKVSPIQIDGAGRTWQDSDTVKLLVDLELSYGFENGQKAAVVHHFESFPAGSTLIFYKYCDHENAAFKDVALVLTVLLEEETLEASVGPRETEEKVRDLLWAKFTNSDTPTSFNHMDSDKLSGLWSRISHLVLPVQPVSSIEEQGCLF
# Sequence of Pro-neuregulin-1, membrane-bound isoform (Homo sapiens) (Q02297 whole entry, looked up, the tested form may be a part, canonical isoform): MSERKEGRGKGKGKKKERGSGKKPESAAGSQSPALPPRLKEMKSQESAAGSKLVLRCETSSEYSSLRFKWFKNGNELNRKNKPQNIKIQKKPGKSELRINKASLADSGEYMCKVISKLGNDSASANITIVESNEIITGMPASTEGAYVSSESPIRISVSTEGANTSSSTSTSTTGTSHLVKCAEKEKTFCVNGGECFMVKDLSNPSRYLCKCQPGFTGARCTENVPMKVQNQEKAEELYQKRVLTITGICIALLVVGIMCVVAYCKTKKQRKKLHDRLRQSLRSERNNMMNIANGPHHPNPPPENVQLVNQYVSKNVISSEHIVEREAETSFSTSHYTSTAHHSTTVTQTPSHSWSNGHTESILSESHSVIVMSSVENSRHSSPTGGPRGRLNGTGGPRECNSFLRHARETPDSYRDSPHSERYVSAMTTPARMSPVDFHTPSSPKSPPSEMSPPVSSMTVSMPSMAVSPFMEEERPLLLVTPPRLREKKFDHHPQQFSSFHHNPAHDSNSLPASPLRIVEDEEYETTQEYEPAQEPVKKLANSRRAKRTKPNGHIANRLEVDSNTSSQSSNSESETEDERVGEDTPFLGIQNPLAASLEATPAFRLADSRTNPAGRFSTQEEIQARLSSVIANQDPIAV
# Sequence of Neurogenic locus notch homolog protein 2 (Homo sapiens) (Q04721 whole entry, looked up, canonical isoform): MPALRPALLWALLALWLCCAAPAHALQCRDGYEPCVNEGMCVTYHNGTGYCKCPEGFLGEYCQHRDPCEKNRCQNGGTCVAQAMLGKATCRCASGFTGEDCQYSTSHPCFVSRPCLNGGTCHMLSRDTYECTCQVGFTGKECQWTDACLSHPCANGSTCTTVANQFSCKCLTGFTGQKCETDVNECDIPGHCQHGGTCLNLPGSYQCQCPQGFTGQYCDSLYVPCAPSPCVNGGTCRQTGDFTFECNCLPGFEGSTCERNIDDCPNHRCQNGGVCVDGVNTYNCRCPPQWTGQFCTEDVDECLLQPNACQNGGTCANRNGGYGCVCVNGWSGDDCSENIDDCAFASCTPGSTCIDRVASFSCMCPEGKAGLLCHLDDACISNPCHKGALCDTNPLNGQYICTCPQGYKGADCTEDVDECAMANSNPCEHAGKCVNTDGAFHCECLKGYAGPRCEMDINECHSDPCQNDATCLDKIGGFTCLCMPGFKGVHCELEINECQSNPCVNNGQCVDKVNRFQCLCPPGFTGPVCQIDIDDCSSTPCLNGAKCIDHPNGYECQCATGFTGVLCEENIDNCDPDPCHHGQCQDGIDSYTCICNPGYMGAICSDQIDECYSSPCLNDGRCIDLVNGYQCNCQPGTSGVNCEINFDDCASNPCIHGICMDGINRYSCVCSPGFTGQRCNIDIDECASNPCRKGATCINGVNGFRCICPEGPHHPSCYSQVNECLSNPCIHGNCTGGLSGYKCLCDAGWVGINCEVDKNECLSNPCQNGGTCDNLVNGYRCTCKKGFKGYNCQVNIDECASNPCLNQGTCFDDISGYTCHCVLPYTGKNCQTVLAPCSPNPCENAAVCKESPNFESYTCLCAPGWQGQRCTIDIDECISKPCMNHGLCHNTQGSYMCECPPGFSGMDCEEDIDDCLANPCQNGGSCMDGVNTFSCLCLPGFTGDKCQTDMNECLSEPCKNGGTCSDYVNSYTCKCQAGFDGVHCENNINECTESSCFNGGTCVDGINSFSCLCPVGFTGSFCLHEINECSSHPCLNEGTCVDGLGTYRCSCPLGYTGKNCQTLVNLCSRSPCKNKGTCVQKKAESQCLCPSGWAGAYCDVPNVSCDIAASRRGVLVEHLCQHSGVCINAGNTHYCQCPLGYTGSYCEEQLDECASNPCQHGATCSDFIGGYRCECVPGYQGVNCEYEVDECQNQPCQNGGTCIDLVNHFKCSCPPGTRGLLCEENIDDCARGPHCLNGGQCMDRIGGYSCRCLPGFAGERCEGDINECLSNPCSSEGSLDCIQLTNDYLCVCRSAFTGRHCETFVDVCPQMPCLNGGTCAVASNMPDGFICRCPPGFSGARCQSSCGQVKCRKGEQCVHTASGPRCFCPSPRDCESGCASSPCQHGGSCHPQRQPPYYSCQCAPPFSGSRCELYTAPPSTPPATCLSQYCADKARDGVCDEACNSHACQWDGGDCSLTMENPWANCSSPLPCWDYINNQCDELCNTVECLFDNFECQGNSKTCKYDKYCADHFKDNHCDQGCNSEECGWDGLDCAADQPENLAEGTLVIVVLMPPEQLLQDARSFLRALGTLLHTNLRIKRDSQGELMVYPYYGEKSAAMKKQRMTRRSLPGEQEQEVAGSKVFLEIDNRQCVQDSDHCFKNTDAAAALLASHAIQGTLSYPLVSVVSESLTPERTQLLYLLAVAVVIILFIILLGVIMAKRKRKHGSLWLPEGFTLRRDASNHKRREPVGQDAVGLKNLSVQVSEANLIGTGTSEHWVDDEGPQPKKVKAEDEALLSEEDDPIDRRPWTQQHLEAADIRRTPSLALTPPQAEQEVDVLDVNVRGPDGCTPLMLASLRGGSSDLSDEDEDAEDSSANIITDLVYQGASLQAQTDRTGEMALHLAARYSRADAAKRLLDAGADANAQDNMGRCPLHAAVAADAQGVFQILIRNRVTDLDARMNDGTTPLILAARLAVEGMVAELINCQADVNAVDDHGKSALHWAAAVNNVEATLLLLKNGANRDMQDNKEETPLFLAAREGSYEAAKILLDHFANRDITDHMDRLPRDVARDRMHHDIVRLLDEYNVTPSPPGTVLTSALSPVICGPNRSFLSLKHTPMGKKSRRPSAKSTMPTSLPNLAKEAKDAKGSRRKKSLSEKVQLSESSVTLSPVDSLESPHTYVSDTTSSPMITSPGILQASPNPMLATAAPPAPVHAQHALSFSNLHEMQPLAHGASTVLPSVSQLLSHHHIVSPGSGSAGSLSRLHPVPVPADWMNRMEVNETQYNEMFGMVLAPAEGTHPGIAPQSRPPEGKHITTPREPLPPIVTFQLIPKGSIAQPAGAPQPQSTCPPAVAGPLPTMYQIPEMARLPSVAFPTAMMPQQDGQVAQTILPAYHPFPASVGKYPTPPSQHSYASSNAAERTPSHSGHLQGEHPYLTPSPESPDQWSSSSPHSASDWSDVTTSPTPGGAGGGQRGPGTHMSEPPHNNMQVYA
SMILES,composite z-score [1],composite z-score [2],composite z-score [3],composite z-score [4],composite z-score [5],composite z-score [6],composite z-score [7],z-score [8],composite z-score [9],composite z-score [10],composite z-score [11],z-score [12],z-score [13],z-score [14],composite z-score [15],z-score [16],composite z-score [17],composite z-score [18],composite z-score [19],composite z-score [20]
CCOC(=O)CCN1C(=O)[C@H]2[C@H]3[C@H](O)[C@H](O)CC(=NNC(=O)OCc4ccc(OC)cc4)[C@H]3CC[C@H]2C1=O,-0.41,0.339,-0.116,0.155,0.68,0.0204,0.0944,-0.971 (inactive),0.245,-0.329,0.271,0.0811 (inactive),-0.257 (inactive),-0.577 (inactive),0.282,-0.31 (inactive),0.0108,0.335,0.316,0.0289
CCCNC(=O)OC[C@H]1O[C@H](CCON=C2c3cc(OC)ccc3O[C@H](c3cccc(OC)c3)[C@H]2O)C=C[C@@H]1Oc1ccc(OC)cc1,-0.231,0.768,-0.0647,0.884,1.17,0.64,0.93,0.446 (inactive),0.167,-0.0237,0.799,-0.409 (inactive),0.464 (inactive),0.479 (inactive),0.972,0.8 (inactive),0.451,0.716,0.468,0.0897
CC(C)=CCCC(C)=CCON=C1C[C@@H](O)[C@@H](O)[C@@H]2[C@@H]3C(=O)N(Cc4ccc5c(c4)OCO5)C(=O)[C@@H]3CC[C@H]12,-0.386,-0.203,-0.0687,0.584,1.18,0.78,0.615,0.34 (inactive),0.416,-0.272,1.44,0.329 (inactive),0.197 (inactive),-0.251 (inactive),1.93,0.103 (inactive),-0.166,0.564,0.907,-0.0271
CC(C)=CCCC(C)=CCON=C1C[C@@H](O)[C@@H](O)[C@@H]2[C@@H]3C(=O)N(C4CCCCC4)C(=O)[C@@H]3CC[C@H]12,-0.317,0.396,-0.0725,0.548,0.535,0.475,0.255,0.0864 (inactive),0.53,0.408,1.52,0.194 (inactive),-0.312 (inactive),-0.382 (inactive),0.341,0.474 (inactive),-0.0575,1.07,0.789,0.0065
CO[C@H]1C[C@@H]2C[C@H](O)CC(CC(=O)O[C@@H](C=CCC(C)C)C[C@@H]3CC[C@H](C)[C@@H](C1)O3)O2,-0.479,0.613,-0.0442,0.365,1.03,-0.33,0.661,0.0521 (inactive),0.36,-0.226,1.54,-0.124 (inactive),-0.425 (inactive),-0.414 (inactive),1.82,0.128 (inactive),-0.158,0.506,1.06,-0.0458
CCOC(=O)[C@H](Cc1ccccc1)NC(=O)CCC1CC(OC(=O)NCc2ccc3c(c2)OCO3)CC2(CCCC(COC(=O)NCCOc3ccccc3)O2)O1 (stereo not given in full),-0.288,0.474,-0.051,0.378,0.896,0.833,1.08,1.17 (inactive),0.672,-0.0994,1.48,0.0339 (inactive),0.486 (inactive),0.576 (inactive),1.31,0.196 (inactive),-0.0446,0.484,1.12,0.0436
COc1ccc(O[C@H]2C=C[C@@H](c3ccccc3)O[C@@H]2COC(=O)NCc2cccc3ccccc23)cc1,-0.0348,-0.0761,-0.107,0.0599,-0.096,-0.027,0.0452,-0.97 (inactive),-0.116,-0.294,0.133,0.68 (inactive),0.393 (inactive),1.28 (inactive),0.33,-0.477 (inactive),-0.106,0.0672,-0.574,-0.122
CC(C)[C@@H](OCc1ccccc1)[C@H](C)C=NO[C@@H](C)c1cn([C@H](CO)Cc2ccccc2)nn1,-0.474,0.384,0.491,0.175,0.301,-0.236,-0.419,0.193 (inactive),0.155,-0.175,0.195,-2.32 (inactive),-3.21 (inactive),-1.14 (inactive),0.559,0.96 (inactive),-0.186,0.803,0.543,-0.128
CN1CCc2nc(-c3ccccc3)c(-c3ccccc3)cc2C1,-0.16,0.0357,-0.128,0.239,0.521,-0.013,-0.326,-0.0006 (inactive),-0.117,-0.148,-0.288,0.0301 (inactive),0.173 (inactive),-1.35 (inactive),-0.0501,0.697 (inactive),0.361,0.405,0.157,-0.0382
COC(=O)[C@H](C)NC(=O)CCC1CC(OC(=O)NCc2cccc3ccccc23)CC2(CCCC(COC(=O)NCCc3ccccc3OC)O2)O1 (stereo not given in full),-0.629,0.0902,-0.076,0.612,1.24,1.15,1.21,2.21 (inactive),0.573,0.24,1.37,0.502 (inactive),1.02 (inactive),2.03 (inactive),2.38,0.476 (inactive),-0.0179,1.14,0.817,0.0066
CCN1C(C)=C(C(=O)OC)[C@@H](c2ccccc2)N2C(=O)[C@](O)(C(=O)OC)CC(C(C)=O)=C12,-0.619,0.159,-0.205,0.372,0.505,-0.125,-0.254,-1.11 (inactive),0.101,-0.0618,0.0774,0.02 (inactive),-1.13 (inactive),0.712 (inactive),-0.25,0.302 (inactive),-0.313,0.768,0.534,-0.0957

# Source: PubChem BioAssay
